Measurements as given in PubChem BioAssay (NCATS).
Records with an inconclusive call do not appear. Calls of active or inactive are those of the source. Calls follow the shape of the dose curve; as a rule, active = well fitted curve in the direction sought with a large enough effect; inconclusive = small, poorly fitted or top-dose-only effect, or another doubt; inactive = no such curve, though single readings can be large; an effect the other way counts as inactive or inconclusive.

Experiments:
[1] = qHTS of pediatric cancer cell lines to identify multiple opportunities for drug repurposing: Primary screen for Saos-2 cells (AID 1347097); also: nearly all actives have a fitted effect of over 40% in size; also: potency is read from the fitted curve at half-maximal effect
Summary of the method: (§1)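 Plated cells (500-1,000 per well, growth media) were allowed to settle for 5 hours, treated with compound dilutions for 48 hours, then lysed with CellTiter-Glo for 15 min at room temperature before luminescence reading.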

[2] = qHTS of pediatric cancer cell lines to identify multiple opportunities for drug repurposing: Primary screen for SK-N-SH cells (AID 1347098); also: nearly all actives have a fitted effect of over 65% in size; also: potency is read from the fitted curve at half-maximal effect
Summary of the method: (§2)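 Cells (500-1,000/well) rested 5 h, then received compounds for 48 h; metabolically active cells were measured by CellTiter-Glo luminescence. Final concentrations spanned up to 46 µM (MIPE, 11-point) or 0.59 nM-46 µM (NPC, 8-point) in primary screens, 11-point in follow-ups.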

[3] = qHTS of pediatric cancer cell lines to identify multiple opportunities for drug repurposing: Primary screen for NB1643 cells (AID 1347099); also: nearly all actives have a fitted effect of over 50% in size; also: potency is read from the fitted curve at half-maximal effect
Summary of the method: as §1

[4] = qHTS of pediatric cancer cell lines to identify multiple opportunities for drug repurposing: Primary screen for Rh18 cells (AID 1347102); also: nearly all actives have a fitted effect of over 65% in size; also: potency is read from the fitted curve at half-maximal effect
Summary of the method: as §2

[5] = qHTS of pediatric cancer cell lines to identify multiple opportunities for drug repurposing: Primary screen for RD cells (AID 1347104); also: nearly all actives have a fitted effect of over 55% in size; also: potency is read from the fitted curve at half-maximal effect
Summary of the method: as §1

[6] = qHTS of pediatric cancer cell lines to identify multiple opportunities for drug repurposing: Primary screen for MG 63 (6-TG R) cells (AID 1347105); also: nearly all actives have a fitted effect of over 50% in size; also: potency is read from the fitted curve at half-maximal effect
Summary of the method: as §1

[7] = qHTS of pediatric cancer cell lines to identify multiple opportunities for drug repurposing: Primary screen for control Hh wild type fibroblast cells (AID 1347106);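 also: series mostly up to about 46 µM; a drop in luminescence marks cytotoxicity and a rise apparent proliferation; nearly all actives have a fitted effect of over 55% in size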
Summary of the method: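 Viability after 48 h compound treatment at 37C, 500-1,000 cells/well, read as ATP luminescence with CellTiter-Glo. Primary screens used 11-point (MIPE, 0.78 nM-46 µM) or 8-point (NPC, 0.59 nM-46 µM) final concentrations; follow-up screens used 11-point dilutions.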

[8] = qHTS of pediatric cancer cell lines to identify multiple opportunities for drug repurposing: Primary screen for LAN-5 cells (AID 1347100); also: potency is read from the fitted curve at half-maximal effect
Summary of the method: as §2

[9] = qHTS of pediatric cancer cell lines to identify multiple opportunities for drug repurposing: Primary screen for BT-12 cells (AID 1347101); also: nearly all actives have a fitted effect of over 25% in size; also: potency is read from the fitted curve at half-maximal effect
Summary of the method: as §2

[10] = qHTS of pediatric cancer cell lines to identify multiple opportunities for drug repurposing: Primary screen for OHS-50 cells (AID 1347103); also: nearly all actives have a fitted effect of over 40% in size; also: potency is read from the fitted curve at half-maximal effect
Summary of the method: as §2

Measured: Potency

CCN(CC)C(=O)/C(C#N)=C/c1cc(O)c(O)c([N+](=O)[O-])c1
not listed: [8] | [9] | [10]
inactive: all other assays above

O=C(Nc1ccc(Cl)c(Cl)c1)C1CC1
not listed: [9] | [10]
inactive: all other assays above

O=c1[nH]c(=O)n([C@H]2CCCO2)cc1F
not listed: [3] | [5] | [10]
inactive: all other assays above

CCCCS(=O)(=O)N[C@@H](Cc1ccc(OCCCCC2CCNCC2)cc1)C(=O)O
not listed: [2] | [10]
inactive: all other assays above

Cc1cccc(C)c1NC(=O)CN1CCN(CCCC(c2ccc(F)cc2)c2ccc(F)cc2)CC1
not listed: [7] | [8] | [10]
inactive: all other assays above

OC[C@H]1O[C@@H](n2cnc3c(=S)nc[nH]c32)[C@H](O)[C@@H]1O
inactive: [4] | [5] | [6] | [7]
active: [1] 15 µM | [3] 0.75 µM | [8] 2.11 µM | [9] 9.78 µM | [10] 0.55 µM

Cc1ccc(O)c2ncccc12
active: [1] 21.1 µM | [2] 7.7 µM | [3] 2.37 µM | [9] 11 µM | [5] 8.41 µM | [6] 10.6 µM

CC(=O)OCC(=O)[C@@]1(OC(C)=O)[C@@H](C)C[C@H]2[C@@H]3C[C@H](F)C4=CC(=O)C=C[C@]4(C)[C@@]3(F)[C@@H](O)C[C@@]21C
not listed: [3] | [5]
inactive: all other assays above

COc1cc2c(cc1OC)C(C(C(=O)N(CCc1ccc(OC)c(OC)c1OC)CCc1ccc(OC)c(OC)c1OC)c1ccccc1)=NCC2 (stereo not drawn)
not listed: [6] | [9] | [10]
inactive: all other assays above

COc1cccc(CCc2ccccc2OCC(CN(C)C)OC(=O)CCC(=O)O)c1 (stereo not drawn)
active: [2] 17.2 µM
inactive: [1] | [3] | [6] | [7]

CC(=O)N(O)CCCCCNC(=O)CCC(=O)N(O)CCCCCNC(=O)CCC(=O)N(O)CCCCCN
inactive: [1]
active: [2] 5.45 µM | [9] 12.3 µM | [10] 13.8 µM

c1ccc(OCc2ccc(CCCN3CCOCC3)cc2)cc1
inactive: [1] | [2] | [3] | [4] | [6] | [7]

COc1ccc(/C=C/C(=O)c2ccc(OC)cc2OC)cc1
inactive: [6] | [7]
active: [1] 10.6 µM | [2] 19.4 µM | [8] 21.1 µM

CCOc1ccc2nc3cc(N)ccc3c(N)c2c1
active: [2] 15.4 µM | [9] 11 µM | [5] 23.7 µM
inactive: [3] | [10] | [6] | [7]

CCCCN1CCCC1C(=O)Nc1c(C)cc(C)cc1C (stereo not drawn)
not listed: [1] | [5] | [10]
inactive: all other assays above

CCN(CCCc1ccccc1)CCCc1ccccc1
inactive: [1] | [3] | [8] | [4] | [6] | [7]

Cc1ccccc1C(=O)Nc1ccc(C(=O)N2CCCC(N(C)C)c3ccccc32)cc1 (stereo not drawn)
active: [1] 6.68 µM | [8] 18.8 µM
inactive: [7]

CC(=O)OCC(=O)[C@@]12OC(C)(C)O[C@@H]1C[C@H]1[C@@H]3C[C@H](F)C4=CC(=O)C=C[C@]4(C)[C@@]3(F)[C@@H](O)C[C@@]12C
not listed: [1] | [10]
inactive: all other assays above

CN1CCN(CCCN2c3ccccc3Sc3ccc(S(=O)(=O)N(C)C)cc32)CC1
inactive: [3] | [7]
active: [2] 15.4 µM | [4] 23.7 µM | [10] 24.6 µM
